# Values joined by “and” are separate entries in the source; they are usually repeats but may differ in a detail not shown here. Equal values may be shown once. Inconclusive results are not listed. The source holds several records for some structures; these can differ, active in one and inactive in another. Active and inactive are the calls of the source. Rule for the calls, unless noted: active = hit-call score of the fitted dose curve at least 0.9, where 1 is the maximum; inactive = score below 0.9.
# Tests used:
# [1] = read-out: Interleukin-8 (IL8), CXCL8 (gene 3576); test: BSK_3C_IL8: BioMAP Diversity Plus: 3C Assay for Interleukin-8 (IL8) Biomarker Activity (AID 2283020); details: primary human endothelial cells (HUVEC); actives raise or lower the signal
# In short: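 Primary human umbilical vein endothelial cells were dosed for 24 h. IL-8 was quantified by ELISA and fitted bidirectionally against DMSO. Cytotoxicity was assessed in parallel cultures by SRB staining at 560 nm.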
# [2] = read-out: Monokine induced gamma interferon (MIG), CXCL9 (gene 4283); test: BSK_3C_MIG: BioMAP Diversity Plus: 3C Assay for Monokine induced gamma interferon (MIG) Biomarker Activity (AID 2283021); details: primary human endothelial cells (HUVEC); actives raise or lower the signal;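 for AC50: MIG protein level measured by immunoassay in the treated endothelial cultures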
# In short: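 HUVEC primary endothelial cultures dosed with chemical; MIG quantified by ELISA at 24 h. Data fitted bidirectionally against DMSO control, with parallel SRB total-protein staining for cytotoxicity.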
# [3] = target: human Vitamin D Receptor (VDR), VDR (gene 7421) (UniProt P11473); test: ATG_VDR_TRANS: Attagene TRANS-FACTORIAL HepG2 Assay for human Vitamin D Receptor (VDR) (AID 2283022; active = hit-call score of the fitted dose curve at least 0.9, where 1 is the maximum)
# In short: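 Steps: transfect HepG2 with GAL4-UAS-driven reporter constructs; dose compounds 24 h; isolate RNA, reverse-transcribe, PCR-amplify with 6-FAM-labelled primer extension and HpaI digestion; quantify fragments by capillary electrophoresis relative to DMSO.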
# [4] = BSK_3C_SRB: Viability Assessment in the BioMAP Diversity Plus: 3C Assay (AID 2283023); details: primary human endothelial cells (HUVEC);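 note: cells read 24 h after compound dosing; fitted both ways against DMSO so a hit may be signal rise or drop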
# In short: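 Absorbance at 560 nm of sulforhodamine B-stained (0.1%) total protein served as a cytotoxicity readout in human umbilical vein endothelial cells, 24 h after chemical treatment. Signal was fitted bidirectionally relative to DMSO.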
# [5] = read-out: Matrix Metallopeptidase 1 (MMP1), MMP1 (gene 4312); test: BSK_BE3C_MMP1: BioMAP Diversity Plus: BE3C Assay for Matrix Metallopeptidase 1 (MMP1) Biomarker Activity (AID 2283024); details: primary human bronchial epithelial cells; actives raise or lower the signal
# In short: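 Human primary bronchial epithelial cells (BE3C system) dosed for 24 h; MMP-1 quantified by ELISA. Bidirectional fit against DMSO; cytotoxicity tracked in parallel cultures by SRB total-protein staining.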
# [6] = BSK_3C_Vis: BioMAP Diversity Plus: 3C Assay for Morphology Visualization (AID 2283025); details: primary human endothelial cells (HUVEC);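 note: fitted both ways so gain or loss versus DMSO counts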;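 for AC50: light microscopy image of cell morphology used as background control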
# In short: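 Human umbilical vein endothelial cell morphology was inspected by light microscopy 24 h after chemical dosing; scored bidirectionally relative to DMSO.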
# [7] = read-out: Pselectin, SELP (gene 6403); test: BSK_4H_Pselectin: BioMAP Diversity Plus: 4H Assay for Pselectin Biomarker Activity (AID 2283026); details: primary human endothelial cells (HUVEC); actives raise or lower the signal
# In short: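 Primary human umbilical vein endothelial cells were treated 24 h, and cell-surface P-selectin was then quantified by ELISA. Bidirectional fit versus DMSO; cytotoxicity checked in parallel cultures by SRB total-protein staining.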
# [8] = BSK_4H_SRB: Viability Assessment in the BioMAP Diversity Plus: 4H Assay (AID 2283027); details: primary human endothelial cells (HUVEC);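 note: cells exposed to compound for 24 h before staining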;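 for AC50: curves fitted both ways versus DMSO so AC50 may be loss or gain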
# In short: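 Absorbance at 560 nm of SRB-stained total protein served as the viability read-out in confluent primary human umbilical vein endothelium 24 h after chemical treatment. Curves were fitted bidirectionally against DMSO as negative control.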
# [9] = BSK_BE3C_SRB: Viability Assessment in the BioMAP Diversity Plus: BE3C Assay (AID 2283028); details: primary human bronchial epithelial cells;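 for AC50: fitted both ways so AC50 may mark signal gain or loss versus DMSO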
# In short: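 Cells (human bronchial epithelial, primary) are treated with chemicals, and after 24 h the parallel cultures are fixed in 10% TCA. These are then stained with 0.1% SRB and read at 560 nm. Gain or loss of signal is fitted relative to DMSO.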
# [10] = read-out: Thrombomodulin, THBD (gene 7056); test: BSK_3C_Thrombomodulin: BioMAP Diversity Plus: 3C Assay for Thrombomodulin Biomarker Activity (AID 2283029); details: primary human endothelial cells (HUVEC); actives raise or lower the signal
# In short: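 Human umbilical vein endothelial cells were exposed to chemicals for 24 h; cell-surface thrombomodulin quantified by ELISA, with bidirectional fitting against DMSO baseline.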
# Chain of human Vitamin D Receptor (VDR), VDR (gene 7421) (P11473 whole entry, looked up, the tested form may be a part): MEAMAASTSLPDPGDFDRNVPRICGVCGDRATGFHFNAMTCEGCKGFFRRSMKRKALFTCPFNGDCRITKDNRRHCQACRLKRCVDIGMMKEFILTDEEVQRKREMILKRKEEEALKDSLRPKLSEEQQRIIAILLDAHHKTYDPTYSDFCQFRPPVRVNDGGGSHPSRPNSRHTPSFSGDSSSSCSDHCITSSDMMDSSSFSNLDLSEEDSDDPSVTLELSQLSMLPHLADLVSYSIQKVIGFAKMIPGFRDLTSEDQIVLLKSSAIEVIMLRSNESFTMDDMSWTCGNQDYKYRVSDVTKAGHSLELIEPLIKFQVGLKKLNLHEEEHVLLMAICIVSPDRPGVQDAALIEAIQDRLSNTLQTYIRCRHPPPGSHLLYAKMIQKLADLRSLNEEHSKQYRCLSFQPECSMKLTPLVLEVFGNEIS
Compound,outcome [1],outcome [2],outcome [3],outcome [4],outcome [5],outcome [6],outcome [7],outcome [8],outcome [9],outcome [10],AC50 [4],AC50 [6],AC50 [1],AC50 [2],AC50 [5],AC50 [7],AC50 [8],AC50 [9],AC50 [3],AC50 [10]
CCOC(=O)CC(SP(=S)(OC)OC)C(=O)OCC (centres undefined),inactive,inactive,inactive,inactive,inactive,inactive,inactive,inactive,inactive,inactive,–,–,–,–,–,–,–,–,–,–
COC(=O)C(C)Oc1ccc(Oc2ccc(Cl)cc2Cl)cc1 (centres undefined),inactive,inactive,inactive,inactive,inactive,inactive,inactive,inactive,inactive,inactive,14 µM (active) and 20 µM (active),39 µM (active),–,–,–,–,–,–,–,–
CCCCNC(=O)OCC#CI,–,–,inactive,–,–,–,–,–,–,inactive,18.9 µM (active) and 21.1 µM (active),11.9 µM (active) and 14.4 µM (active),26.2 µM (active) and 28.9 µM (active),32.3 µM (active) and 34.4 µM (active),32.9 µM (active),12.8 µM (active) and 16.1 µM (active),29 µM (active) and 27.9 µM (active),21.5 µM (active) and 26.9 µM (active),–,–
COC(=O)c1ccccc1C(=O)OC,inactive,inactive,inactive,inactive,inactive,inactive,inactive,inactive,inactive,inactive,–,–,–,–,–,–,–,–,–,–
C=CCC1=C(C)C(OC(=O)C2C(C=C(C)C)C2(C)C)CC1=O (centres undefined),–,inactive,inactive,–,inactive,inactive,inactive,–,inactive,inactive,32.8 µM (active) [middle of 4 runs],39.4 µM (active) and 39 µM (active),32.3 µM (active) [middle of 4 runs],31.7 µM (active),9.44 µM (active) and 7.51 µM (active),34.9 µM (active) and 33 µM (active) and 33.2 µM (active),32.7 µM (active) [middle of 4 runs],–,105 µM (active),–
CCCCOC(=O)c1ccccc1C(=O)OCCCC,inactive,inactive,inactive,inactive,inactive,inactive,inactive,inactive,inactive,inactive,15.2 µM (active),–,–,–,–,–,–,–,–,–
Cc1ccc(-c2c(Cl)nc(C#N)n2S(=O)(=O)N(C)C)cc1,–,inactive,inactive,–,inactive,–,–,–,–,inactive,26.1 µM (active),15.2 µM (active),15.8 µM (active),–,–,17.7 µM (active),25.5 µM (active),27.4 µM (active),–,–
COc1ccc(C(c2ccc(OC)cc2)C(Cl)(Cl)Cl)cc1,–,inactive,inactive,–,–,–,–,–,–,inactive,20.1 µM (active),15.2 µM (active),24.9 µM (active),–,6.22 µM (active),33.4 µM (active),26.9 µM (active),19.4 µM (active),–,–
CON(C)C(=O)Nc1ccc(Cl)c(Cl)c1,inactive,inactive,inactive,inactive,inactive,inactive,inactive,inactive,inactive,inactive,–,–,–,–,–,–,–,–,–,–
CC(C)Oc1cc(-n2nc(C(C)(C)C)oc2=O)c(Cl)cc1Cl,–,inactive,inactive,–,–,–,–,–,–,–,28.8 µM (active),13.2 µM (active),29 µM (active),–,7.66 µM (active),29.3 µM (active),30.3 µM (active),20 µM (active),–,20 µM (active)
O=C(Nc1ccccc1)Nc1ccnc(Cl)c1,inactive,inactive,inactive,inactive,inactive,inactive,inactive,inactive,inactive,–,–,–,–,–,–,–,–,–,–,1.43 µM (active)
CC1=C(C(=O)Nc2ccccc2)SCCO1,inactive,inactive,inactive,inactive,inactive,inactive,inactive,inactive,inactive,inactive,–,–,–,–,–,–,–,–,–,–
C=CCC1=C(C)[C@@H](OC(=O)[C@@H]2[C@@H](C=C(C)C)C2(C)C)CC1=O,–,inactive,inactive,–,inactive,–,–,–,–,inactive,25.8 µM (active),13.7 µM (active),35.4 µM (active),–,–,31.6 µM (active),30.2 µM (active),18.8 µM (active),–,–
CCCN(CCC)c1c([N+](=O)[O-])cc(S(N)(=O)=O)cc1[N+](=O)[O-],–,–,inactive,–,–,–,–,–,–,inactive,31.3 µM (active) [middle of 4 runs],41 µM (active) and 41.8 µM (active) and 16.3 µM (active),34.2 µM (active) [middle of 4 runs],39 µM (active) and 41.1 µM (active) and 35.7 µM (active),36 µM (active) [middle of 4 runs],34.2 µM (active) [middle of 4 runs],32.3 µM (active) [middle of 4 runs],34.3 µM (active) [middle of 4 runs],61.2 µM (active),–
CN(C)C(=S)SSC(=S)N(C)C,–,–,inactive,inactive,–,–,–,–,–,inactive,–,16.3 µM (active),31.7 µM (active),33.6 µM (active),14.2 µM (active),14 µM (active),25.7 µM (active),8.39 µM (active),–,–
CCCCNC(=O)n1c(NC(=O)OC)nc2ccccc21,inactive,inactive,inactive,–,inactive,–,inactive,–,inactive,inactive,8.93 µM (active),9.8 µM (active),–,–,–,–,14 µM (active),–,–,–
CCOC(=O)C(Cl)Cc1cc(-n2nc(C)n(C(F)F)c2=O)c(F)cc1Cl (centres undefined),inactive,inactive,inactive,inactive,inactive,inactive,inactive,inactive,inactive,inactive,–,–,–,–,–,–,–,–,–,–
CCNc1nc(Cl)nc(NCC)n1,inactive,inactive,inactive,inactive,inactive,inactive,inactive,inactive,inactive,inactive,–,–,–,–,–,–,–,–,–,–
OC(c1ccc(Cl)cc1)(c1cncnc1)c1ccccc1Cl (centres undefined),inactive,inactive,inactive,–,inactive,–,–,inactive,inactive,inactive,26 µM (active),9.8 µM (active),–,–,–,23.9 µM (active),–,–,–,–
CC1COC(Cn2cncn2)(c2ccc(Oc3ccc(Cl)cc3)cc2Cl)O1 (centres undefined),–,–,inactive,–,–,–,–,–,–,inactive,20.8 µM (active),37.2 µM (active),28.6 µM (active),33.4 µM (active),32.2 µM (active),24.7 µM (active),26.9 µM (active),31 µM (active),–,–
C=CC1(C)OC(=O)N(c2cc(Cl)cc(Cl)c2)C1=O (centres undefined),inactive,inactive,inactive,inactive,inactive,inactive,inactive,inactive,inactive,inactive,–,–,–,–,–,–,–,–,–,–
O=C(O)COc1nc(Cl)c(Cl)cc1Cl,inactive,inactive,inactive,inactive,inactive,inactive,inactive,inactive,inactive,inactive,–,–,–,–,–,–,–,–,–,–
N#Cc1nn(-c2c(Cl)cc(C(F)(F)F)cc2Cl)c(N)c1S(=O)C(F)(F)F (centres undefined),–,inactive,inactive,–,inactive,–,–,–,–,inactive,32.8 µM (active),37.5 µM (active),27.8 µM (active),–,–,20 µM (active),33.5 µM (active),18 µM (active),–,–
CNC(=S)S,inactive,inactive,inactive,–,inactive,–,inactive,–,inactive,inactive,13.3 µM (active),13.2 µM (active),–,–,–,–,20 µM (active),–,–,–
COc1cnc(OC)n2nc(NS(=O)(=O)c3c(OCC(F)F)cccc3C(F)(F)F)nc12,inactive,inactive,–,inactive,inactive,inactive,inactive,inactive,inactive,inactive,–,–,0.016 µM (active),–,–,–,–,–,–,–

# Reference: PubChem BioAssay (EPA / NIEHS)
